Assay [1] can be described thus: qHTS assay to identify small molecule antagonists of the estrogen receptor alpha (ER-alpha) signaling pathway using the BG1 cell line in the presence of 0.1 nM 17-beta-estradiol - cell viability counter screen (AID 1259241). Note: nearly all actives have a fitted effect of over 40% in size. The procedure, abridged: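 The cell line endogenously expresses full-length ER-alpha and carries four EREs driving luciferase. Cells are cultured 5 days hormone-free, treated 22 hr with compounds and 0.1 nM estradiol, then viability is read by fluorescence.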
On the technique in general: Quantitative high-throughput screening tests each substance at several concentrations.

Assay [2] in a line: qHTS assay to identify small molecule antagonists of the androgen receptor (AR) signaling pathway using the MDA cell line in the presence of 0.5 nM R1881 - cell viability counter screen (AID 1259242). Note: nearly all actives have a fitted effect of over 45% in size. In outline:
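Cytotoxicity toward MDA-kb2 cells is measured by CellTiter-Fluor live-cell protease fluorescence after 16 hr compound exposure at 37C in the presence of 0.5 nM R1881 stimulator.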

Assay [3] is described as follows: qHTS assay to identify small molecule HDAC inhibitors (AID 1259364). Note: top concentration of the series differs between compounds; nearly all actives have a fitted effect of over 45% in size. In outline: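 Homogeneous cell-based luminescent assay of endogenous class I/II HDAC activity; HCT-116 cells, 2 h compound exposure, 30 min HDAC-Glo development at RT.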
The nature of assay [4]: qHTS assay to identify small molecule HDAC inhibitors - cell viability counter screen (AID 1259365). Note: series mostly up to about 92 µM; nearly all actives have a fitted effect of over 50% in size. In outline: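 Viability readout: CellTiter-Glo luminescence. Wild-type HCT-116 cells, 2hr compound treatment following overnight attachment at 37 C.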
Assay [5] in a line: qHTS assay to identify small molecule agonists of the sonic hedgehog signaling (Shh) pathway - cell viability counter screen (AID 1259366). Note: nearly all actives have a fitted effect of over 50% in size. The procedure, abridged:
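Viability measured fluorometrically (CellTiter-Fluor, 1hr, 37C) in 3T3 Gli1-Luc reporter cells after 23hr compound exposure within a 24hr incubation at 37C/5% CO2.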

Assay [6] can be described thus: qHTS assay to identify small molecule antagonists of the sonic hedgehog signaling (Shh) pathway - cell viability counter screen (AID 1259367). Note: nearly all actives have a fitted effect of over 55% in size. In outline: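 After a 4 hr settling period, 3T3 Gli1-Luc cells were treated with DMSO-dissolved chemicals and conditioned medium, kept 24 hr at 37C in 5% CO2, and assayed for viability by CellTiter-Fluor fluorescence following 1 hr reagent incubation.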

Assay [7] can be described thus: qHTS assay to identify small molecule agonists of the sonic hedgehog signaling (Shh) pathway (AID 1259368; calls by dose curve;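 note: NIH/3T3-derived 3T3Gli1-Luc cells carrying a stable Gli1-driven firefly luciferase reporter; series mostly up to about 92 µM; nearly all actives have a fitted effect of over 15% in size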). In outline: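 Steps: seed 3T3 Gli1-Luc cells, incubate 4 hr at 37 C, pin-transfer compounds in DMSO alongside a positive control, incubate 24 hr, add luciferase detection reagent, wait 30 min at room temperature, read luminescence.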
A short description of assay [8]: qHTS assay to identify small molecule antagonists of the sonic hedgehog signaling (Shh) pathway (AID 1259369; calls by dose curve; note: nearly all actives have a fitted effect of over 45% in size; note: potency is the fitted concentration of half-maximal effect). The procedure, abridged: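 Inhibition of Shh signalling is measured as reduced Gli1-response-element firefly luciferase output in an NIH/3T3-derived stable reporter clone stimulated with conditioned medium for 24hr.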
Assay [9] has as its target Estrogen receptor beta (Homo sapiens) (UniProt Q92731). As to the kind of experiment: qHTS assay to identify small molecule agonists of the estrogen receptor beta (ER-beta) signaling pathway (AID 1259377; active = well fitted activation curve with a large enough effect in the signal ratio in the repeat runs, not every such curve was filed as active; the % refers to the signal ratio; note: potency is the fitted concentration of half-maximal effect). In outline:
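A UAS-controlled beta-lactamase reporter in ER-beta-UAS-bla HEK293T cells reports receptor activation. Compounds act for 16 hr at 37C in 2% charcoal-stripped serum, and a FRET substrate is read by fluorescence after 2 hours.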

The nature of assay [10]: qHTS assay to identify small molecule agonists of the androgen receptor (AR) signaling pathway in the presence of an antagonist - cell viability counter screen (AID 1259379).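 Note: MDA-kb2 human breast cancer cells carrying an MMTV luciferase reporter; series mostly up to about 92 µM; nearly all actives have a fitted effect of over 25% in size.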 In outline: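 Fluorescence from CellTiter-Fluor, added after 15 hr and read 1 hr later, gave cell viability. Cells were MDA-kb2 exposed to compounds (15 concentrations) in the presence of 3.0uM nilutamide at 37C, 0% CO2.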

Assay [11] is described as follows: qHTS assay to identify small molecule antagonists of the estrogen receptor beta (ER-beta) signaling pathway - cell viability counter screen (AID 1259382). Note: series mostly up to about 92 µM; nearly all actives have a fitted effect of over 55% in size. In outline: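 Following a 6 hr plating period, HEK293T cells carrying a UAS-driven beta-lactamase reporter under ER-beta control received compounds and 1nM E2 (final). After 16 hr at 37C and 2 hr substrate loading, CellTiter-Glo luminescence indicated viability.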

Assay [12] is described as follows: qHTS assay to identify small molecule agonists or antagonists of the thyroid stimulating hormone receptor (TSHR) signaling pathway - wild type cell line counter screen (AID 1259384; calls by dose curve). The procedure, abridged: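 Wild-type HEK293 cells were plated 18 h at 37 C/5% CO2, pin-dosed with compound plus Ro20-1724 medium, held 30 min at room temperature, then given cAMP-d2 and anti-cAMP-cryptate; fluorescence was read after 1 h. Fifteen concentrations, triplicate.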

The target of assay [13] is Thyrotropin receptor (Homo sapiens) (UniProt P16473). As to the kind of experiment: qHTS assay to identify small molecule antagonists of the thyroid stimulating hormone receptor (TSHR) signaling pathway (AID 1259385; calls by dose curve; note: nearly all actives have a fitted effect of over 20% in size). In outline:
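TSHR-HEK293 cells were plated and held 18 h at 37C/5% CO2, then given compound plus Ro20-1724 and stimulated with TSH at 1.5 ng/mL final. After 30 min at room temperature, cAMP was detected with cAMP-d2/anti-cAMP-cryptate (1 h) by fluorescence.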

A short description of assay [14]: qHTS assay to identify small molecule agonists of the estrogen receptor alpha (ER-alpha) signaling pathway in the presence of an antagonist - cell viability counter screen (AID 1259386).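 Note: series mostly up to about 92 µM; cells exposed to compounds for 22 h at 37 °C before the viability read; nearly all actives have a fitted effect of over 30% in size.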 In outline: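 Cells are starved of estrogens for 5 days in charcoal-stripped serum, seeded for 24hr and co-treated with ICI-182,780 (10.0nM final) and test compounds. After 22hr at 37C, viability is read as CellTiter-Fluor fluorescence.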

The target in assay [15] is Estrogen receptor (Homo sapiens) (UniProt P03372). As to the kind of experiment: qHTS assay to identify small molecule antagonists of the estrogen receptor alpha (ER-alpha) signaling pathway using the BG1 cell line in the presence of 0.1 nM 17-beta-estradiol (AID 1259244). Note: nearly all actives have a fitted effect of over 50% in size. In outline:
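After 5 days in hormone-depleted medium (charcoal-stripped serum, no phenol red), VM7Luc4E2 cells were seeded, incubated 24 h, then co-treated with compound and 0.1 nM (final) estradiol for 22 h before luminescence detection.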

For assay [16] the target is unchanged. As to the kind of experiment: qHTS assay to identify small molecule agonists of the estrogen receptor alpha (ER-alpha) signaling pathway in the presence of an antagonist (AID 1259383; calls by dose curve; note: nearly all actives have a fitted effect of over 15% in size; note: potency is the fitted concentration of half-maximal effect; for activation: top concentration of the series differs between compounds). The procedure, abridged:
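Cells are hormone-deprived for 5 days (charcoal-stripped FBS, no phenol red), plated for 24hr, spiked with 10.0nM ICI-182,780, then dosed at 15 concentrations. After 22hr at 37C, ONE-Glo luminescence reports ERE-luciferase activity.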

The nature of assay [17]: qHTS assay to identify small molecule agonists of the estrogen receptor beta (ER-beta) signaling pathway - cell viability counter screen (AID 1259380). Note: nearly all actives have a fitted effect of over 30% in size. Note: potency is the fitted concentration of half-maximal effect. The procedure, abridged: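 Same-well viability counter screen. Cells: ER-beta-UAS-bla HEK293T, plated 6 hr before compound, in 2% charcoal-stripped FBS. Compound exposure 16 hr, 37C; viability by CellTiter-Glo luminescence after 30 min at room temperature.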

The target in assay [18] is Estrogen receptor beta (Homo sapiens) (UniProt Q92731). Kind of assay: qHTS assay to identify small molecule antagonists of the estrogen receptor beta (ER-beta) signaling pathway (AID 1259378; active = well fitted inhibition curve with a large enough effect in the signal ratio in the repeat runs, not every such curve was filed as active; the % refers to the signal ratio; note: potency is the fitted concentration of half-maximal effect). In outline: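 ER-beta-UAS-bla HEK293T (GripTite) cells in 2% charcoal-stripped FBS medium were preincubated 6 hr at 37C, dosed with compound, then stimulated with 1 nM E2 (final) for 16 hr; beta-lactamase reporter read by B/G FRET fluorescence after 2 hr substrate loading.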
Sequence of Estrogen receptor beta (Homo sapiens) (Q92731 whole entry, looked up): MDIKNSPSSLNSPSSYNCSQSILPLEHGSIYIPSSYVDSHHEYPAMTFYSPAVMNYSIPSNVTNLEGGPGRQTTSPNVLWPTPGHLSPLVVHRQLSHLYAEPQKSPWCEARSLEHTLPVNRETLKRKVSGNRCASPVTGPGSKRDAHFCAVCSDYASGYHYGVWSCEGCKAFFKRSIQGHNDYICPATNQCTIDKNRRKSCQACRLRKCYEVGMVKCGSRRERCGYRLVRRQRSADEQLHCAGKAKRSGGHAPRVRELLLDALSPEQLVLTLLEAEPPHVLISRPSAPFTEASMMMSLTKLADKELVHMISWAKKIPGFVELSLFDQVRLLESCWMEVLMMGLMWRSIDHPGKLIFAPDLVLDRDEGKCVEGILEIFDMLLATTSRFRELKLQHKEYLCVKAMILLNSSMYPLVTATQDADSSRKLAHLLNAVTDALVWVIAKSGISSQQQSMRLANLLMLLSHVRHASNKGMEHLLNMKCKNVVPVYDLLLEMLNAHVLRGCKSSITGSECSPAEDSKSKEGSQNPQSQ

Inconclusive results are not listed. Active and inactive are the calls of the source. Unless noted, calls come from the whole dose curve; as a rule, active = well fitted curve in the direction sought with a large enough effect in the repeat runs; inconclusive = weak or mixed curves; inactive = no such curve, though single readings can be large; an effect the other way counts as inactive or inconclusive.

Sequence of Thyrotropin receptor (Homo sapiens) (P16473 whole entry, looked up): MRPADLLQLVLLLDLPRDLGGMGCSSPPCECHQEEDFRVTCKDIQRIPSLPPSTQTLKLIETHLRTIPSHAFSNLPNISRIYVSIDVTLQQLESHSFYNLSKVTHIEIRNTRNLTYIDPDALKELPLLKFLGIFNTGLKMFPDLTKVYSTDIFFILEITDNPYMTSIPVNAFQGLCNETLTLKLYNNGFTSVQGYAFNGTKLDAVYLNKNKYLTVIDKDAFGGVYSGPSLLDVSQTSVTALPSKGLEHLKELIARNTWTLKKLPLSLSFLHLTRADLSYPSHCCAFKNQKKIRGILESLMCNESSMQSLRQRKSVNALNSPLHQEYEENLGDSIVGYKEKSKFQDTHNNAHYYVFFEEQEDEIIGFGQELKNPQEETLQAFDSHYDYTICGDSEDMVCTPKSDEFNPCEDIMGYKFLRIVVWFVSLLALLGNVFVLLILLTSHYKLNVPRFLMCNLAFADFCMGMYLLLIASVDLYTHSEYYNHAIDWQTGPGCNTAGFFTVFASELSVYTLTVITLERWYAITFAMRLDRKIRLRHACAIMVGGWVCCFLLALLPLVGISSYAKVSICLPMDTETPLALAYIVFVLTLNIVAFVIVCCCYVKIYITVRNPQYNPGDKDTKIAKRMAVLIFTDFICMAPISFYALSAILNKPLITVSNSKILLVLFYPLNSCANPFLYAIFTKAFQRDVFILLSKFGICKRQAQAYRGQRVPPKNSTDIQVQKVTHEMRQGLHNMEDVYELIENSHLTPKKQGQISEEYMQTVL
Sequence of Estrogen receptor (Homo sapiens) (P03372 whole entry, looked up): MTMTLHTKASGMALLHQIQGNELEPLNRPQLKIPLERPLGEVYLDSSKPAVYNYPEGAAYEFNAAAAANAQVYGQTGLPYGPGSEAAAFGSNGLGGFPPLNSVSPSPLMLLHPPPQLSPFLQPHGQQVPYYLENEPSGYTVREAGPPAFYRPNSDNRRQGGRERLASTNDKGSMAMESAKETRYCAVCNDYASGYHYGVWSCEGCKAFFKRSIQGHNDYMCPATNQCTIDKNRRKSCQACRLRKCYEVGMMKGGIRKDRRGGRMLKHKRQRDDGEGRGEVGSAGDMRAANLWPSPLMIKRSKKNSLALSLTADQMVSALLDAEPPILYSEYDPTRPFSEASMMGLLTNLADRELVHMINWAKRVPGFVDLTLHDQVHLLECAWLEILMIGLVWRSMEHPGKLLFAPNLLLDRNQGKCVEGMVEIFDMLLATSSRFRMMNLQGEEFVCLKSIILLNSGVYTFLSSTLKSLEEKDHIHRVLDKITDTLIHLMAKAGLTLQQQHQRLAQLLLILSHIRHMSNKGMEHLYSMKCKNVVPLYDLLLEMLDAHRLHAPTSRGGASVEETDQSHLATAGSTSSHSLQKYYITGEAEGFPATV

For `COCCC#N`, the Potency entry in [1], in assay [2], in assay [3], in assay [4], in [5] and in assay [6] was “inactive” each time. Further, the Potency entry in assay [7], in assay [8], in [9], in assay [10], in [11] and in assay [12] was “inactive” in each case. Also, the Potency result in [13] and in assay [14] was “inactive” in each case.

In the case of `CCOP(=O)(Sc1ccccc1)Sc1ccccc1`, the Potency entry in [1], in assay [2], in assay [15], in assay [3], in assay [5] and in [6] was “inactive” throughout. Moreover, the Potency entry in assay [7], in assay [8], in assay [10], in assay [11], in assay [16] and in assay [12] was “inactive” each time. Besides, the Potency result in assay [13] and in assay [14] was “inactive” in each case.

For the compound `CC[C@]1(O)CC[C@H]2[C@@H]3CCC4=CCCC[C@@H]4[C@H]3CC[C@@]21C`, the Potency result in [1], in [2], in [3], in assay [4], in assay [5] and in assay [6] was “inactive” each time. The Potency entry in assay [7], in assay [10], in assay [11], in assay [12], in assay [13] and in assay [14] was “inactive” each time. The Potency in [8] was 13.3 µM (active); in assay [9], 0.0067 µM (active); in assay [16], 0.0019 µM (active).

With `CN/C(=N\[N+](=O)[O-])NCc1cnc(Cl)s1`, the Potency result in assay [1], in assay [2], in [15], in assay [3], in assay [5] and in assay [6] was “inactive” throughout. Further, the Potency result in assay [7], in [8], in assay [9], in [10], in [17] and in [11] was “inactive” each time. Further, the Potency result in [16] and in [14] was “inactive” each time.

`C=CC(=C)C`: the Potency result in [1], in assay [2], in assay [3], in assay [4], in [5] and in [6] was “inactive” throughout. Also, the Potency entry in assay [7], in [8], in [9], in assay [18], in [10] and in assay [17] was “inactive” each time. For the same compound, the Potency entry in assay [11], in assay [16], in assay [12], in assay [13] and in [14] was “inactive” each time.

In the case of `CC(C)c1c(CN(C)C(C)Cc2ccccc2)n(C)n(-c2ccccc2)c1=O` (centres undefined), the Potency entry in assay [1], in assay [2], in [15], in [3], in assay [5] and in assay [6] was “inactive” throughout. The Potency entry in assay [7], in assay [8], in assay [9], in assay [10], in assay [11] and in assay [16] was “inactive” throughout. The Potency result in [12] and in assay [14] was “inactive” in each case. For the same compound, the results for the Potency in assay [18] and in [17] were 21.1 µM (active) and 6.68 µM (active), respectively.

Take `CCCCC/C=C\C/C=C\C/C=C\C/C=C\CCCC(=O)NCC(=O)O`: the Potency result in assay [1], in assay [2], in assay [15], in assay [3], in [5] and in [6] was “inactive” in each case. The Potency entry in assay [7], in assay [8], in assay [9], in assay [10], in assay [16] and in assay [14] was “inactive” each time. Moreover, in [17], the Potency was 11.9 µM (active).

As for `CC1(C)[C@H](/C=C2\CCSC2=O)[C@@H]1C(=O)OCc1coc(Cc2ccccc2)c1`, the Potency result in assay [1], in [2], in [3], in assay [4], in assay [5] and in assay [6] was “inactive” in each case. In addition, the Potency result in assay [7], in [9], in assay [10], in assay [17], in [11] and in [16] was “inactive” throughout. In addition, the Potency result in [12] and in assay [14] was “inactive” throughout. Besides, the Potency in [8] was 12.2 µM (active).

As to `CC1(C)C(C=C(Cl)Cl)C1C(=O)OC(C#N)c1ccc(F)c(Oc2ccccc2)c1` (centres undefined), the Potency result in [1], in assay [2], in [15], in assay [3], in [5] and in [6] was “inactive” in each case. Also, the Potency result in [7], in assay [8], in assay [9], in [18], in [10] and in [17] was “inactive” in each case. Moreover, the Potency entry in assay [11], in assay [16], in assay [12], in assay [13] and in [14] was “inactive” throughout.

On to `O=C(O)[C@H](O)[C@@H](O)C(=O)O`, for which the Potency entry in [1], in [2], in assay [3], in [4], in assay [5] and in [6] was “inactive” in each case. For the same compound, the Potency result in assay [7], in [8], in [10], in [17], in assay [11] and in [16] was “inactive” in each case. The Potency entry in assay [14] was “inactive”.

As for `[O-][Cl+3]([O-])([O-])O`, the Potency result in assay [1], in [2], in [3], in assay [4], in [5] and in assay [6] was “inactive” each time. Also, the Potency result in [7], in assay [8], in [9], in assay [18], in [10] and in assay [17] was “inactive” in each case. For the same compound, the Potency result in assay [11] and in assay [14] was “inactive” in each case.

In the case of `COC(=O)/C=C(\C)OP(=O)(OC)OC`, the Potency result in assay [1], in [2], in [3], in assay [4], in [5] and in assay [6] was “inactive” throughout. Besides, the Potency result in assay [7], in assay [8], in [9], in assay [10], in assay [17] and in [11] was “inactive” each time. Also, the Potency result in [16], in assay [12] and in assay [14] was “inactive” each time.

For the compound `ClCBr`, the Potency result in assay [1], in assay [2], in assay [15], in assay [3], in assay [5] and in assay [6] was “inactive” each time. The Potency entry in assay [7], in [8], in assay [18], in [10], in [11] and in assay [16] was “inactive” each time. The Potency entry in [12], in [13] and in [14] was “inactive” each time.

Take `[Cl-].[Cl-].[Sn+2]`: the Potency entry in [1], in [2], in [3], in [4], in assay [5] and in assay [6] was “inactive” throughout. The Potency entry in [7], in [8], in assay [10], in [17], in assay [11] and in assay [14] was “inactive” in each case.

These data come from PubChem BioAssay (Tox21).
